PubChem BioAssay (EPA / NIEHS)
Results filed as inconclusive are left out. The source made the active and inactive calls. Rule for the calls, unless noted: active = hit-call score of the fitted dose curve at least 0.9, where 1 is the maximum; inactive = score below 0.9.

Legend:
[1] = BSK_3C_Vis: BioMAP Diversity Plus: 3C Assay for Morphology Visualization (AID 2283025); conditions: primary human endothelial cells (HUVEC);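 note: fitted both ways so gain or loss versus DMSO counts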;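 for AC50: light microscopy image of cell morphology used as background control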
Procedure, shortened: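 Light-microscopy visualization of HUVEC cultures at 24 h post-treatment, with DMSO as baseline for bidirectional fitting.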

[2] = read-out: Vascular endothelial growth factor receptor 2 (Homo sapiens) (UniProt P35968); assay: BSK_4H_VEGFRII: BioMAP Diversity Plus: 4H Assay for Vascular endothelial growth factor receptor 2 (VEGFR2) Biomarker Activity (AID 2283031); conditions: primary human endothelial cells (HUVEC); actives raise or lower the signal;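 for AC50: cell-surface VEGFR2 protein level quantified by ELISA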
Procedure, shortened: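 Primary human umbilical vein endothelial cells (4H system), 24 h exposure; cell-surface VEGFR2 measured by ELISA. Bidirectional fitting versus DMSO; cytotoxicity checked in parallel by SRB total-protein staining.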

[3] = read-out: Transforming growth factor beta 1 (TGFb1), TGFB1 (gene 7040); assay: BSK_BE3C_TGFb1: BioMAP Diversity Plus: BE3C Assay for Transforming growth factor beta 1 (TGFb1) Biomarker Activity (AID 2283036;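 note: TGF-b1 protein level measured by ELISA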); conditions: primary human bronchial epithelial cells; actives raise or lower the signal
Procedure, shortened: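 ELISA readout of TGF-b1 from human lung bronchial epithelial primary cells, taken 24 h post-treatment. Gain or loss of signal fitted relative to DMSO baseline, with parallel SRB staining for overt cytotoxicity.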

[4] = read-out: Urokinase-type plasminogen activator receptor (uPAR), PLAUR (gene 5329); assay: BSK_CASM3C_uPAR: BioMAP Diversity Plus: CASM3C Assay for Urokinase-type plasminogen activator receptor (uPAR) Biomarker Activity (AID 2283054); conditions: primary human coronary artery smooth muscle cells; actives raise or lower the signal;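 note: cell-surface uPAR protein level quantified by ELISA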
[5] = read-out: Transforming growth factor beta 1 (TGFb1), TGFB1 (gene 7040); assay: BSK_KF3CT_TGFb1: BioMAP Diversity Plus: KF3CT Assay for Transforming growth factor beta 1 (TGFb1) Biomarker Activity (AID 2283072); conditions: primary human keratinocytes with fibroblasts; actives raise or lower the signal
Procedure, shortened: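 ELISA quantifies TGF-b1 at 24 h post-dose in a primary human skin co-culture of keratinocytes and fibroblasts, with gain or loss judged against DMSO. Parallel SRB total-protein staining flags overt cytotoxicity.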

CD40, CD40 (gene 958) = assay: BSK_SAg_CD40: BioMAP Diversity Plus: SAg Assay for CD40 Biomarker Activity (AID 2283088); conditions: primary human HUVEC with PBMC; actives raise or lower the signal
Procedure, shortened: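 HUVEC plus PBMC co-culture, superantigen-activated, with CD40 read by ELISA 24 h after dosing. Curves fitted in both directions against DMSO. Overt cytotoxicity checked by parallel SRB total-protein staining.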

[6] = BSK_SAg_Proliferation: Cell Proliferation Assessment in the BioMAP Diversity Plus: SAg Assay (AID 2283095); conditions: primary human HUVEC with PBMC;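 note: relative cell number as total protein by SRB absorbance in sub-confluent culture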
Procedure, shortened: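 Relative cell number in the endothelial cell/PBMC co-culture was quantified at 96 h by SRB staining (0.1% SRB, 10% TCA fixation, read at 560 nm). Curves were fitted in both directions relative to DMSO baseline.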

[7] = BSK_SAg_SRB: Viability Assessment in the BioMAP Diversity Plus: SAg Assay (AID 2283096); conditions: primary human HUVEC with PBMC;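 note: cells read one day after compound addition; hits may be either gain or loss of signal compared with DMSO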
Procedure, shortened: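 SRB absorbance at 560 nm served as the viability read-out. Cells (HUVEC plus peripheral blood mononuclear cells) were TCA-fixed and stained 24 h post-dosing; activity fitted in both directions against DMSO controls.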

[8] = BSK_BT_PBMCCytotoxicity: PBMC Cytotoxicity Assessment in the BioMAP Diversity Plus: BT Assay (AID 2284225); conditions: primary human B cells with PBMC;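 note: PBMC viability measured by Alamar Blue dye reduction fluorescence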
Procedure, shortened: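 Viability by Alamar Blue reduction (6 h, ex/em 546/580 nm) after 90 h culture of SEB/TSST-1-activated PBMC (20 ng/mL each) given compound 1 h before activation. DMSO served as baseline for curve fitting.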

[9] = BSK_BT_Bcell_Proliferation: Viability Assessment in the BioMAP Diversity Plus: BT Assay for B cell Proliferation (AID 2284227); conditions: primary human B cells with PBMC
Procedure, shortened: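 Using a human primary B cell–PBMC co-culture, the assay measures total protein by sulforhodamine B absorbance as a gauge of proliferation after 72 h. Analysis followed the positive fitting direction with DMSO as baseline.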

[10] = read-out: Interleukin 6 (IL6), IL6 (gene 3569); assay: BSK_BT_xIL6: BioMAP Diversity Plus: BT Assay for Interleukin 6 (IL6) Biomarker Activity (AID 2284228); conditions: primary human B cells with PBMC
Procedure, shortened: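 Human B cell/PBMC co-culture; secreted IL-6 quantified by Luminex xMAP 24 h after chemical dosing, fitted relative to DMSO. Parallel PBMC viability by Alamar Blue after 1 h pretreatment, 20 ng/mL SEB and TSST-1, 90 h incubation.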

[11] = read-out: Interleukin 17A (IL17A), IL17A (gene 3605); assay: BSK_BT_xIL17A: BioMAP Diversity Plus: BT Assay for Interleukin 17A (IL17A) Biomarker Activity (AID 2284229); conditions: primary human B cells with PBMC
Procedure, shortened: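 Co-culture of human B cells and PBMC, dosed for 24 h in 96-well format. Secreted IL-17A measured with Luminex xMAP; gain-direction fitting against DMSO as baseline.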

[12] = read-out: Tumor necrosis factor (Homo sapiens) (UniProt P01375); assay: BSK_BT_xTNFa: BioMAP Diversity Plus: BT Assay for Tumor necrosis factor alpha (TNF-alpha) Biomarker Activity (AID 2284230); conditions: primary human B cells with PBMC
Procedure, shortened: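 Endpoint derived in the positive direction versus DMSO vehicle. Cells: B cells together with PBMC, exposed 24 h before TNF-alpha in the medium was read on the Luminex xMAP platform.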

[13] = read-out: Collagen III, COL3A1 (gene 1281); assay: BSK_MyoF_CollagenIII: BioMAP Diversity Plus: MyoF Assay for Collagen III Biomarker Activity (AID 2284239); conditions: primary human lung fibroblasts
Procedure, shortened: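 Primary human lung fibroblasts (BioMAP MyoF system) exposed 24 h. Collagen III measured by ELISA; positive-direction fit relative to DMSO.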

[14] = read-out: Interleukin 17F (IL17F), IL17F (gene 112744); assay: BSK_BT_xIL17F: BioMAP Diversity Plus: BT Assay for Interleukin 17F (IL17F) Biomarker Activity (AID 2284243); conditions: primary human B cells with PBMC
Procedure, shortened: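 Human PBMC co-cultured with B cells, compound exposure 24 h; secreted IL-17F quantified by Luminex xMAP, referenced to DMSO control. PBMC viability measured in parallel by Alamar Blue reduction.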

[15] = read-out: Interleukin 2 (IL2), IL2 (gene 3558); assay: BSK_BT_xIL2: BioMAP Diversity Plus: BT Assay for Interleukin 2 (IL2) Biomarker Activity (AID 2284245); conditions: primary human B cells with PBMC
Procedure, shortened: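 Secreted IL-2 was read by Luminex xMAP from B cells co-cultured with PBMC (human primary) 24 h post-dosing; activity was analysed as gain of signal relative to DMSO vehicle.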

[16] = read-out: Collagen IV, COL4A1 (gene 1282); assay: BSK_MyoF_CollagenIV: BioMAP Diversity Plus: MyoF Assay for Collagen IV Biomarker Activity (AID 2284247); conditions: primary human lung fibroblasts
Procedure, shortened: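 Collagen IV quantified by ELISA in human lung fibroblast cultures 24 h after chemical treatment, with DMSO as baseline. Parallel SRB staining (0.1% SRB after TCA fixation, 560 nm) flags overt cytotoxicity.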

[17] = read-out: Matrix Metallopeptidase 1 (MMP1), MMP1 (gene 4312); assay: BSK_MyoF_MMP1: BioMAP Diversity Plus: MyoF Assay for Matrix Metallopeptidase 1 (MMP1) Biomarker Activity (AID 2284268); conditions: primary human lung fibroblasts
Procedure, shortened: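 Human lung fibroblast primary cells; MMP1 measured by ELISA 24 h after dosing, fitted in the positive direction relative to DMSO. Parallel SRB staining (0.1%, after 10% TCA fixation, 560 nm) assesses overt cytotoxicity.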

[18] = read-out: TIMP metallopeptidase inhibitor 1 (TIMP1), TIMP1 (gene 7076); assay: BSK_MyoF_TIMP1: BioMAP Diversity Plus: MyoF Assay for TIMP metallopeptidase inhibitor 1 (TIMP1) Biomarker Activity (AID 2284269); conditions: primary human lung fibroblasts
Procedure, shortened: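 TIMP-1 levels were determined by ELISA in human lung fibroblasts treated for 24 h. DMSO served as negative control and baseline for upward curve fitting.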

[19] = target: Steroid hormone receptor ERR1 (Homo sapiens) (UniProt P11474); assay: ATG_ERRa_TRANS: Attagene TRANS-FACTORIAL HepG2 Assay for human Estrogen-Related Receptor alpha (ERRa) (AID 2282971; active = hit-call score of the fitted dose curve at least 0.9, where 1 is the maximum); conditions: HepG2 Attagene TRANS reporter, ERRa transactivation
Procedure, shortened: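 HepG2 cells transiently transfected with GAL4-UAS reporter units and chimeric NR-Gal4 constructs; after 24 hour compound incubation, reporter mRNA quantified by RT-PCR, fluorescent labelling and capillary electrophoresis, gain of signal versus DMSO.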

Measured: AC50

Sequence of Steroid hormone receptor ERR1 (Homo sapiens) (P11474 whole entry, looked up, the tested form may be a part): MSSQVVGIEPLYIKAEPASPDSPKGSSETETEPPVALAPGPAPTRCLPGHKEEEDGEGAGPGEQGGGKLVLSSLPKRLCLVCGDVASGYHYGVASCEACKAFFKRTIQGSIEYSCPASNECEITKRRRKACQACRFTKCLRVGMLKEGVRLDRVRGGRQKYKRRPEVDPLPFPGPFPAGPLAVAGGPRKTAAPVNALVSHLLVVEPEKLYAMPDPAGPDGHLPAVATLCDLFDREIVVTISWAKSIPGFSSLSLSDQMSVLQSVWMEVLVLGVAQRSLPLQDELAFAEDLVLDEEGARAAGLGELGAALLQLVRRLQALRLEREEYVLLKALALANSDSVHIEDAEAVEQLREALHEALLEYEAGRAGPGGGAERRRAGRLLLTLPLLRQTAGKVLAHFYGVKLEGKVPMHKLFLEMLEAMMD
Sequence of Tumor necrosis factor (Homo sapiens) (P01375 whole entry, looked up): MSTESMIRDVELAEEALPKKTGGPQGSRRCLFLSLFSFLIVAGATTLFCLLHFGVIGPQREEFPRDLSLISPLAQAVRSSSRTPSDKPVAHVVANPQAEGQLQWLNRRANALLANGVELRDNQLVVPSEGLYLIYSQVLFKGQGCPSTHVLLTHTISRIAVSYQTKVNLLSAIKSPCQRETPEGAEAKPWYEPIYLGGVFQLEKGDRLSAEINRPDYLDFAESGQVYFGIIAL

C=CCN(CC=C)C(=O)C(Cl)Cl
not listed: [19]
inactive: all other assays above

CC1(C)C(=O)NC(=O)NC1=O
inactive: [19]

CC(C)(C)C(O)C(Oc1ccc(-c2ccccc2)cc1)n1cncn1 (configuration not stated)
active: [1] 37.6 µM | [2] 34.7 µM | [4] 29 µM | [5] 20 µM | [9] 29.8 µM | [13] 30.5 µM | [15] 20 µM | [16] 20 µM | [17] 30 µM | [18] 17.1 µM
inactive: [3] | CD40, CD40 (gene 958) | [6] | [7] | [8] | [10] | [11] | [12] | [14]

Nc1ccc([N+](=O)[O-])cc1N
inactive: [19]

O=c1c2ccccc2c(=O)c2c1cc(Cl)c1[nH]c3c([nH]c12)c(Cl)cc1c(=O)c2ccccc2c(=O)c13
not listed: [19]
inactive: all other assays above

O=C(CCl)c1ccccc1
inactive: [2] | [3]
active: [1] 4.12 µM | [4] 10.4 µM | [5] 25.7 µM | CD40, CD40 (gene 958) 5.77 µM | [6] 1.06 µM | [7] 14 µM

C[N+](=O)[O-]
inactive: [19]

O=S(=O)(c1ccccc1)c1ccccc1
inactive: all assays above

C#CC1(O)CCCCC1
inactive: [19]

S=c1[nH]c2ccccc2[nH]1
inactive: [19]

Cc1ccc(OP(=O)(Oc2ccc(C)cc2)Oc2ccc(C)cc2)cc1 (tested in a mixture with another compound)
active: [1] 37.5 µM | [4] 1.11 µM | [5] 4.81 µM | CD40, CD40 (gene 958) 20 µM | [6] 9.42 µM | [7] 20 µM | [8] 5.41 µM | [10] 13.2 µM | [11] 14.1 µM | [14] 24.6 µM | [15] 20 µM | [17] 27.6 µM
inactive: [2] | [3] | [9] | [12] | [13] | [16] | [18]

[CH3][Sn]([CH3])([Cl])[Cl]
inactive: [19]

N#CCCCCC#N
inactive: [1] | [2] | [3] | [4] | [5] | CD40, CD40 (gene 958) | [6] | [7]

CC(C)CCCCCCCOC(=O)c1ccccc1C(=O)OCCCCCCCC(C)C
not listed: [19]
inactive: all other assays above
